Reference: PubChem BioAssay (Tox21)
Records with an inconclusive call do not appear. The source made the active and inactive calls. Unless noted, calls follow the shape of the full dose curve.

What was measured:
[1] = Nuclear factor erythroid 2-related factor 2/antioxidant responsive element (Nrf2/ARE) small molecule agonists: qHTS cell viability counter screen in human keratinocytes (AID 1919968; active = well fitted curve in the direction sought with a large enough effect in the repeat runs; an effect the other way counts as inactive or inconclusive; also: nearly all actives have a fitted effect of over 55% in size; also: potency is read from the fitted curve at half-maximal effect)
How it was run: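 HaCaT ARE reporter line, 1,500 cells/well; 5 h settle, 37 C/5% CO2; cpd in DMSO pinned; 23 h exposure; CellTiter-Fluor, 1 h; fluorescence.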

[2] = Nuclear factor erythroid 2-related factor 2/antioxidant responsive element (Nrf2/ARE) small molecule agonists: luciferase reporter gene qHTS assay in human keratinocytes (AID 1919969); also: nearly all actives have a fitted effect of over 35% in size; also: potency is read from the fitted curve at half-maximal effect
[3] = biological target: Gonadotropin-releasing hormone receptor (Homo sapiens) (UniProt P30968); assay: Human gonadotropin-releasing hormone receptor (GnRHR) small molecule agonists, calcium flux assay in GnRHR-HEK293 cells (AID 1920063); also: nearly all actives have a fitted effect of over 35% in size
How it was run: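 GnRHR-HEK293, 1500 cells/well, 18 h 37 C/5% CO2; Ca dye 1 h 37 C; cpd pinned (DMSO), agonist mode; kinetic FL 480/540, 3 min, 1 s reads; 15 conc, n=3.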

[4] = biological target: KiSS-1 receptor (Homo sapiens) (UniProt Q969F8); assay: Human kisspeptin (KISS1R) small molecule agonists, calcium flux assay in KISS1R-HEK293 cells (AID 1920064; active = well fitted curve in the direction sought with a large enough effect in the repeat runs; an effect the other way counts as inactive or inconclusive)
How it was run: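 Stable human KISS1R HEK293 line; 18 h plating, 37 C/5% CO2; calcium dye 1 h 37 C; compound pin transfer; kinetic fluorescence Ex/Em 480/540, 3 min.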

[5] = G protein-coupled receptor (GPCR) small molecule agonists, calcium flux assay: HEK293 wild type cell line counter screen (AID 1920065)
How it was run: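 Kinetic fluorescence at Ex/Em 480/540, recorded every second over 3 min, served as the read-out after compound addition. Each compound was tested at 15 concentrations in triplicate on cells pre-loaded with calcium dye for 1 h.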

[6] = p53 small molecule agonists, cell-based qHTS assay with human liver microsomes (AID 1963577);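 also: p53 response element beta-lactamase reporter cells with liver microsomes plus NADPH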
How it was run: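 In this qHTS, p53 response-element beta-lactamase cells receive test compound together with a microsome/NADPH activating system (0.5 mg/mL final each) and are incubated 16 h at 37 C before LiveBLAzer fluorescence detection.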

[7] = p53 small molecule agonists, cell-based qHTS assay with rat liver microsomes (AID 1963578)
How it was run: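 Agonist mode in p53RE-bla reporter cells, with compounds co-incubated 16 h at 37 C alongside 0.5 mg/mL rat liver microsomes and 0.5 mg/mL NADPH (final), followed by a 2 h LiveBLAzer detection step.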

[8] = p53 small molecule agonists, cell-based qHTS assay with human liver microsomes: qHTS cell viability counter screen (AID 1963579); also: nearly all actives have a fitted effect of over 45% in size; also: potency is read from the fitted curve at half-maximal effect
How it was run: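 Metabolically activated exposure: compounds, human liver microsomes and NADPH (0.5 mg/mL final apiece) were added to p53RE-bla cells seeded 5 h earlier, left 16 h at 37 C, and then assessed for viability by CellTiter-Glo luminescence.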

[9] = p53 small molecule agonists, cell-based qHTS assay with rat liver microsomes: qHTS cell viability counter screen (AID 1963580); also: nearly all actives have a fitted effect of over 45% in size; also: potency is read from the fitted curve at half-maximal effect
How it was run: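 In HCT-116 cells carrying a p53 response element-bla reporter, compounds were metabolically activated in situ by rat liver microsomes with NADPH over 16 h. Cell ATP content then served as the cytotoxicity measure.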

[10] = p53 small molecule agonists, cell-based qHTS assay: qHTS cell viability counter screen (AID 1963581); also: nearly all actives have a fitted effect of over 45% in size; also: potency is read from the fitted curve at half-maximal effect
How it was run: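 HCT-116 p53RE-bla cells, 4,000/well, plated 5 h before compound pin transfer; 16 h at 37 C; bla substrate 2 h RT; then CellTiter-Glo, 30 min RT, luminescence.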

[11] = biological target: 5-hydroxytryptamine receptor 2A (Homo sapiens) (UniProt P28223); assay: 5-hydroxytryptamine receptor 2A (HTR2A) small molecule agonists, cell-based qHTS assay (AID 1963587); also: nearly all actives have a fitted effect of over 30% in size; also: potency is read from the fitted curve at half-maximal effect
How it was run: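 HTR2A-CHO cells, plated 18 h at 37 C/5% CO2, dye-loaded 1 h at 37 C; compounds in DMSO added by pin tool (agonist mode). Intracellular calcium flux read as kinetic fluorescence on FDSS over 2 min at 1 s intervals.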

[12] = biological target: Muscarinic acetylcholine receptor M1 (Homo sapiens) (UniProt P11229); assay: Cholinergic receptor muscarinic 1 (CHRM1) small molecule agonists, cell-based qHTS assay (AID 1963589); also: nearly all actives have a fitted effect of over 35% in size
How it was run: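 Human M1 in stable CHO line; 18 h plating, 1 h dye load 37 C; cpd added (agonist mode); Ca2+ fluorescence kinetic read, 1 s intervals; 15 conc, 3 runs.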

[13] = biological target: Beta-2 adrenergic receptor (Homo sapiens) (UniProt P07550); assay: Adrenergic beta2 receptor (ADRB2) small molecule antagonists, cell-based qHTS assay (AID 1963592); also: series mostly up to about 92 µM; nearly all actives have a fitted effect of over 50% in size
How it was run: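 Cells (CHO, stable ADRB2 overexpression) incubated 18-20hr at 37C; compounds added from DMSO; agonist mix (1nM isoproterenol, 100uM IBMX, 25uM Ro-20-1724) added; 0.5hr RT; d2-cAMP and anti-cAMP-cryptate added; 1hr RT; 665/615 nm read.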

[14] = biological target: D(2) dopamine receptor (Homo sapiens) (UniProt P14416); assay: Dopamine D2 receptor (DRD2) small molecule agonists, cell-based qHTS assay (AID 1963594); also: nearly all actives have a fitted effect of over 35% in size
How it was run: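 HEK293 cells stably expressing DRD2 were cultured 24 h at 37 C, then given Ro20-1724 (0.1 mM final) and compounds for 10 min at room temperature. NKH477 (200nM) was then added for 30 min. cAMP was read by HTRF.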

[15] = biological target: D(2) dopamine receptor (Homo sapiens) (UniProt P14416); assay: Dopamine D2 receptor (DRD2) small molecule antagonists, cell-based qHTS assay (AID 1963595; active = well fitted inhibition curve with a large enough effect in the signal ratio in the repeat runs, with a control signal flat; the % refers to the signal ratio; also: potency is read from the fitted curve at half-maximal effect)
How it was run: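 Cells were plated and grown for 24 h at 37 °C. Ro20-1724 (0.1 mM final) went in first, then compound for 10 min. NKH477 (200 nM) with quinpirole (12 nM) followed for 30 min at RT, then HTRF detection reagents for 1 h.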

[16] = biological target: Muscarinic acetylcholine receptor M1 (Homo sapiens) (UniProt P11229); assay: Cholinergic receptor muscarinic 1 (CHRM1) small molecule antagonists, cell-based qHTS assay (AID 1963588); also: nearly all actives have a fitted effect of over 40% in size
How it was run: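 CHRM1-CHO calcium-flux assay, antagonist mode. Cells were seeded 18 h, dye-loaded 1 h at 37 C and given compound for 5 min at RT, then acetylcholine was added at 50nM. FDSS fluorescence was read 3 min; 15 concentrations, three runs.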

[17] = p53 small molecule agonists, cell-based qHTS assay (AID 1963582; active = well fitted activation curve with a large enough effect in the signal ratio in the repeat runs, not every such curve was filed as active; the % refers to the signal ratio)
How it was run: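 Reporter line: p53RE-bla. Pre-incubation 5 h, 37 C, 5% CO2; compound (DMSO, pin tool) 16 h, 37 C; B/G FRET substrate 2 h RT; fluorescence intensity read.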

[18] = biological target: 5-hydroxytryptamine receptor 2A (Homo sapiens) (UniProt P28223); assay: 5-hydroxytryptamine receptor 2A (HTR2A) small molecule antagonists, cell-based qHTS assay (AID 1963586); also: nearly all actives have a fitted effect of over 45% in size
How it was run: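 Antagonist-mode intracellular calcium assay: DOI (4 nM) added after 5 min compound pre-incubation at room temperature to dye-loaded HTR2A-CHO cells. Fluorescence followed for 3 min, sampled every second.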

[19] = cAMP Responsive Elements (CRE) small molecule antagonists, cell-based qHTS assay (AID 1963591; active = well fitted inhibition curve with a large enough effect in the signal ratio in the repeat runs, not every such curve was filed as active; the % refers to the signal ratio)
How it was run: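 Beta-lactamase reporter read by FRET substrate (LiveBLAzer B/G) after 2 h at room temperature. CRE-bla HEK293T cells had received compound plus 0.25 uM (final) NKH477 for 3 h at 37 °C.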

[20] = cAMP Responsive Elements (CRE) small molecule agonists, cell-based qHTS assay (AID 1963590)
How it was run: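 HEK 293T CRE-bla, 2,000 cells/well, 18 h preincubation 37 C/5% CO2; cpds (DMSO) pinned, 3 h; LiveBLAzer B/G FRET substrate, 2 h RT.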

Measured: Potency

KiSS-1 receptor (Homo sapiens), sequence (Q969F8 whole entry, looked up): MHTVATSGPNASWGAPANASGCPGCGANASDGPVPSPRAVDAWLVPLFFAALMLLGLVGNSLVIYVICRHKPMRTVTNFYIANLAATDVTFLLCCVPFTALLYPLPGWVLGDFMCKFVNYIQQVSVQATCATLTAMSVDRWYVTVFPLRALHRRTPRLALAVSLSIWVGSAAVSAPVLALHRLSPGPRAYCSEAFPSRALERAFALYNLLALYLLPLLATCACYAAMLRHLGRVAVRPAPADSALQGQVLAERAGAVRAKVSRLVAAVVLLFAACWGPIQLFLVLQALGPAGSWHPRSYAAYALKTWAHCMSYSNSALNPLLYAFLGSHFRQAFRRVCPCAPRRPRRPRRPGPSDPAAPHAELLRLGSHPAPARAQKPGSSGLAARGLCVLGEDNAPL
Muscarinic acetylcholine receptor M1 (Homo sapiens), sequence (P11229 whole entry, looked up): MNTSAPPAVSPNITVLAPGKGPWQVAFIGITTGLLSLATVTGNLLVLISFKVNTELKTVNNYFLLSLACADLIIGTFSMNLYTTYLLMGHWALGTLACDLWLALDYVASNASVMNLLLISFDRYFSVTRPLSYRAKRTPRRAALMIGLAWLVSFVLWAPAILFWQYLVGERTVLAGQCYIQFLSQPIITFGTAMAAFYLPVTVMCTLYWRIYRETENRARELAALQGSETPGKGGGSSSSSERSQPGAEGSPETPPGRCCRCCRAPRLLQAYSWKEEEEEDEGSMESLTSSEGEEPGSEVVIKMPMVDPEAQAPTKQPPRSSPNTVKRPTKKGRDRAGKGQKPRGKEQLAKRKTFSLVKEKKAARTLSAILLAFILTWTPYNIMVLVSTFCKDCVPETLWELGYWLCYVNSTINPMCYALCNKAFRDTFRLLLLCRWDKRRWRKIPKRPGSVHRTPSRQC
Gonadotropin-releasing hormone receptor (Homo sapiens), sequence (P30968 whole entry, looked up): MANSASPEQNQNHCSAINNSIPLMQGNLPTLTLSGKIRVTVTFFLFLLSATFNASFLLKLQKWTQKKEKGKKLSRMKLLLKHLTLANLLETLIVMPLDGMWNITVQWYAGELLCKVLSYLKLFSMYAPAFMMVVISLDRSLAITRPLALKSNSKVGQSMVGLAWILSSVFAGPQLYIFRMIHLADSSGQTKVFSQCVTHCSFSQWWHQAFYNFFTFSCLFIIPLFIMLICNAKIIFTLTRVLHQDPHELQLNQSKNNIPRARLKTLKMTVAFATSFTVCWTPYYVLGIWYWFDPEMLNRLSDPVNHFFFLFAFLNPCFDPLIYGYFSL
5-hydroxytryptamine receptor 2A (Homo sapiens), sequence (P28223 whole entry, looked up): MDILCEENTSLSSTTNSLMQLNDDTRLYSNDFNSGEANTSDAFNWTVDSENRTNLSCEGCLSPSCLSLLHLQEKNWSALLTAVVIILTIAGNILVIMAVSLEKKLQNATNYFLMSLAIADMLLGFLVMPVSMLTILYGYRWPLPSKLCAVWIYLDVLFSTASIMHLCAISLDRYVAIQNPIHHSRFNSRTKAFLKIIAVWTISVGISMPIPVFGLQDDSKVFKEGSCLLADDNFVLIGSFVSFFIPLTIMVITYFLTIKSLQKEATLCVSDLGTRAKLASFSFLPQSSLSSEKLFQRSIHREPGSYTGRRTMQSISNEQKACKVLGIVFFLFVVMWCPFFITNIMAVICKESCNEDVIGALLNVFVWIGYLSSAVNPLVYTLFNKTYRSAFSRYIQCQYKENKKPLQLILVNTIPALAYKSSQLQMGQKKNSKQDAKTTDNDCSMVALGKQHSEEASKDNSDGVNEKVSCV
Beta-2 adrenergic receptor (Homo sapiens), sequence (P07550 whole entry, looked up): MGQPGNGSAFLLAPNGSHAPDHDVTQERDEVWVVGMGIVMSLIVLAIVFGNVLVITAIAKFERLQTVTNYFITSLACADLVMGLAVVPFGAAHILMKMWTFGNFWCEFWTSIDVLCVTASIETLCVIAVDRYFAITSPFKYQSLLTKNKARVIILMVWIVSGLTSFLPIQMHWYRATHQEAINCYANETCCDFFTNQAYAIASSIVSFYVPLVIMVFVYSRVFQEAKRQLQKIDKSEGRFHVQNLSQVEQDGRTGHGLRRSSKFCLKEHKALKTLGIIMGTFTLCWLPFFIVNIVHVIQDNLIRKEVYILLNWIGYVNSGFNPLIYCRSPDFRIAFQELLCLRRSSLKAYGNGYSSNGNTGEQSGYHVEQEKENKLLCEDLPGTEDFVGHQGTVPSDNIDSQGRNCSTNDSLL
D(2) dopamine receptor (Homo sapiens), sequence (P14416 whole entry, looked up): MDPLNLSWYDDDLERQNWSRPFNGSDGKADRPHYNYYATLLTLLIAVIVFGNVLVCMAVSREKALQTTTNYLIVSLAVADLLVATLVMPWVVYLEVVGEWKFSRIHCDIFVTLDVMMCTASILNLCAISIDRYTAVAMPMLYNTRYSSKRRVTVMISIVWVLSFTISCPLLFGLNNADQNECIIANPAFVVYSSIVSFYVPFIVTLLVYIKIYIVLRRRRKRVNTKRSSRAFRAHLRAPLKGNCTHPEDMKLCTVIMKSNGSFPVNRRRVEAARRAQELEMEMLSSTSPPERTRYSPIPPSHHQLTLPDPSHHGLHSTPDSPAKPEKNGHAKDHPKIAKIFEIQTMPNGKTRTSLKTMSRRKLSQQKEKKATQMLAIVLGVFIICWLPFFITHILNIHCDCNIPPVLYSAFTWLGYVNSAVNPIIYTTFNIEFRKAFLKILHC

CCCCCCCCCCCCCCCCCCn1cc[n+](C)c1
active: [1] 19.2 µM
not listed: [16] | [17] | [18] | [19] | [20]
inactive: all other assays above

O=C(NC(=O)c1c(F)cccc1F)Nc1ccc(Oc2ccc(C(F)(F)F)cc2Cl)cc1F
not listed: [15] | [17] | [18] | [19] | [20]
inactive: all other assays above

FC(F)OC(F)(F)C(F)Cl (centres undefined)
not listed: [10] | [16] | [20]
inactive: all other assays above

O=C1NCN(c2ccccc2)C12CCN(CC1COc3ccccc3O1)CC2 (centres undefined)
active: [11] 0.0425 µM | [15] 0.0376 µM
not listed: [13] | [17] | [18] | [19] | [20]
inactive: all other assays above

O=c1[nH]c(Cl)c(Cl)cc1Cl
not listed: [11] | [12] | [15] | [16] | [17] | [19] | [20]
inactive: all other assays above

CCN[C@@H](C)Cc1ccccc1
not listed: [10]
inactive: all other assays above

N#Cc1sc2c(=O)c3ccccc3c(=O)c=2sc1C#N
active: [1] 6.11 µM | [2] 2.17 µM | [8] 5.13 µM | [9] 16.2 µM | [10] 4.08 µM
not listed: [17] | [18] | [19] | [20]
inactive: all other assays above

CN(C)c1ccc(N)cc1
active: [1] 29.9 µM | [2] 8.42 µM | [8] 35.5 µM
not listed: [9] | [13] | [14] | [15] | [16] | [20]
inactive: all other assays above
